# Measured values from article PMC4336329 (PLoS ONE, 2015).
# Among all 310,000 compounds or so, about 14,000 (4.5%) showed an effect of 50% or more. The effect is printed as a negative number. The full list was thinned out, with strong results kept by preference.
# Target: human ether-à-go-go-related gene (hERG) potassium channel (human, UniProt Q12809)
# Test: primary screen, population patch clamp on CHO cells stably expressing hERG; higher = less effect of the substance
# 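Note: peak tail current of the secondary pulse compared with the same well before compound.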
# human ether-à-go-go-related gene (hERG) potassium channel, sequence (Q12809 whole entry, looked up): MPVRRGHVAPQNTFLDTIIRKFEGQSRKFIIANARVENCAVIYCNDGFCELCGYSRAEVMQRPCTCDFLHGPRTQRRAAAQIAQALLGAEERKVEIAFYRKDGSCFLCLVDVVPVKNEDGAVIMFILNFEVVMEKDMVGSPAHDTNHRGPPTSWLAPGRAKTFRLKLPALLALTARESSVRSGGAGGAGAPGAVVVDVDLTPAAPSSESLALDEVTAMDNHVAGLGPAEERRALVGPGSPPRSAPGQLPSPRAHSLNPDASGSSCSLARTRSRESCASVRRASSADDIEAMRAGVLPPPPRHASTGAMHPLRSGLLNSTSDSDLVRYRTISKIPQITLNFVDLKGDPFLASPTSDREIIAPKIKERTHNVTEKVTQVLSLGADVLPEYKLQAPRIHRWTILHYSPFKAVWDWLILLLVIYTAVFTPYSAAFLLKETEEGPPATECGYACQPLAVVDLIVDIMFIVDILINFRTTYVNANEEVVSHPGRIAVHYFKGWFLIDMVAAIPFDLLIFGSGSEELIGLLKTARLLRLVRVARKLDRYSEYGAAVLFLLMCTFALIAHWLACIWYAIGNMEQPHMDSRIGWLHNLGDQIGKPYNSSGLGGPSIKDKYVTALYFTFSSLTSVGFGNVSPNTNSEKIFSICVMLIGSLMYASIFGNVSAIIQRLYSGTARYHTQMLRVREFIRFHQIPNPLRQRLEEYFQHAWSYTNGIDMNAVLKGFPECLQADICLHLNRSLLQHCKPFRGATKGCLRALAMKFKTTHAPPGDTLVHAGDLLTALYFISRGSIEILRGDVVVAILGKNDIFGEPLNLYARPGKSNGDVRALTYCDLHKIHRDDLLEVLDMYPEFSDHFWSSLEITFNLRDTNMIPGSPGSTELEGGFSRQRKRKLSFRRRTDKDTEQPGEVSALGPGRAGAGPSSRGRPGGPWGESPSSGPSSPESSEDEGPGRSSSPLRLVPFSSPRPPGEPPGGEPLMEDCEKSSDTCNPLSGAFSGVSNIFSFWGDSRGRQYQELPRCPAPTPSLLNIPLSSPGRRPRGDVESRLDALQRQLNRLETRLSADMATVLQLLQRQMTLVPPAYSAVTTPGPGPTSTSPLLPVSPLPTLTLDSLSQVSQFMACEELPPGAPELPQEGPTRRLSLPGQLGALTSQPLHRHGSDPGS
row,SMILES,"hERG current change (%, negative = inhibition) at 10uM [%]"
1,COc1ccccc1N(C)S(=O)(=O)c1ccc(C(=O)NCc2ccc3c(c2)OCO3)cc1,4.2
2,C=CCNC(=S)N1CCN(Cc2ccccc2)CC1.O=C(O)C(=O)O,6.48
3,CC(C)(C)c1ccc(OCCC(=O)OCC(=O)Nc2cccnc2Cl)cc1,-2.33
4,CN(C)/C=C/C(=O)c1ccc(C(F)(F)F)cc1F,15.3
5,COc1cc(NC(=O)CCN2CCN(c3ccccc3F)CC2)cc(OC)c1,-56.6
6,Cc1ccc(S(=O)(=O)NCC(=O)N2CCN(c3ccc(F)cc3)CC2)cc1,-10.2
7,CCOc1ccc(NC2=C(Cl)C(=O)N(Cc3ccccc3)C2=O)cc1,-0.258
8,COC(=O)N/N=C/c1cn(CCOc2ccc(OC)cc2)c2ccccc12,16.8
9,Cl.Clc1ccc(-c2ccc(CNCc3ccccn3)o2)cc1,-52.4
10,Cc1ccc2nc3c(c(Nc4ccccc4)c2c1)CCC3.Cl,-71.7
11,O=C1OCCC1Sc1nc2ccccc2n1Cc1ccccc1 (centres unmarked),-46.3
12,CSc1cccc(NC(=S)N2CCC(N(C)C(C)C)CC2)c1,-16.2
13,COc1ccc(-c2csc(NC(=O)c3ccc(S(=O)(=O)N4CCc5ccccc5C4)cc3)n2)c(OC)c1,23
14,CCN(CC)S(=O)(=O)c1cccc(-c2nnc(SCc3nnc(-c4ccccc4)o3)n2C)c1,-67.4
15,C=C(C)Cn1c(-c2ccccc2)nc2ccccc21,-64.9
16,COc1ccc(CC2(CO)CCN(Cc3nc(C(C)C)cs3)CC2)cc1,-48.4
17,Cn1c(=O)c2c(nc(CN3CCN(C(=O)c4ccco4)CC3)n2CCCO)n(C)c1=O,-27.6
18,O=C(c1ccc(Cl)cc1)N1CCC(O)(CSc2ccccc2)CC1,-38.1
19,COc1ccc2[nH]cc(C(=O)CCl)c2c1,8.92
20,O=C(O)COCC(=O)Nc1ccc(OCCc2ccccc2)cc1,11.8
21,COCCCn1cnnc1SCc1nc2sc(C(C)=O)c(C)c2c(=O)[nH]1,-17
22,CS(=O)(=O)O.OC(c1cc(C(F)(F)F)nc2c(Cl)cc(Cl)cc12)C1CCCCN1 (centres unmarked),-23.8
23,CCOC(=O)C1=NNC2C(=O)N(CC)C(=O)C12 (centres unmarked),9.23
24,CCCN1CCC(Oc2cccc(C(=O)NCCc3ccccc3)c2)CC1,-66

row,SMILES,"hERG current change (%, negative = inhibition) at 10uM [%]"
1,COc1ccc(CN2CC3CC(C2)c2cccc(=O)n2C3)cc1OC (centres unmarked),-5.24
2,O=C(NCC(c1ccco1)N1CCc2ccccc2C1)c1cccc([N+](=O)[O-])c1 (centres unmarked),-67.2
3,CCC(=O)OC1(Cc2ccc(CC)cc2)CC(C)N(C)CC1C.Cl (centres unmarked),-59.4
4,COc1ccc(NC(NC(=O)c2cccnc2)C(Cl)(Cl)Cl)cc1 (centres unmarked),29.3
5,Cc1nc(Sc2ccc(Cl)cc2)c(C#N)c(C)c1[N+](=O)[O-],6.1
6,Cn1c(Sc2ccc(C(=O)O)cc2[N+](=O)[O-])nnc1-c1ccccc1,-6.68
7,CCNC(=O)NC(=O)COC(=O)CCCSc1nc2ccccc2s1,-8.6
8,Cl.O=C(NC1CCN(Cc2ccccc2)CC1)c1cccc(OC(F)F)c1,-74.1
9,O=C(Cn1c(=O)n(CC2CCCO2)c(=O)c2ccccc21)c1ccc(Cl)c(Cl)c1 (centres unmarked),-16.4
10,O=C(CCCNC(=O)c1ccc(Cl)cc1)Nc1cccc(S(=O)(=O)N2CCCCC2)c1,-20.2
11,COc1cc(OC)c2c(-c3ccccc3)cc(=O)oc2c1C(CCN1CCN(c2ccccc2)CC1)c1ccc(N(C)C)cc1 (centres unmarked),7.89
12,Cc1ccc2nc(NCc3ccc(F)cc3)c3nncn3c2c1,2.23
13,COc1ccc(-c2nc(CN3CCC(C(=O)N4CCOCC4)CC3)c(C)o2)cc1C,-6.98
14,O=C(NC1CCCCC1)C1CC=CCC1C(=O)OCC(Cl)=C(Cl)Cl (centres unmarked),-20.7
15,COc1ccc(-c2nc(CSCC(=O)NCc3ccc4c(c3)OCO4)c(C)o2)cc1,-6.05
16,O=C(Cn1nc(-c2ccccc2F)ccc1=O)NCc1ccc2c(c1)OCO2,-36.9
17,COc1ccccc1NC(=O)c1ccc(NC(=O)CN2CCCC2)cc1,-34.2
18,Cn1c(=O)c2c(ncn2CC(=O)N2CCN(c3ccc([N+](=O)[O-])cc3)CC2)n(C)c1=O,-72
19,CC(C)(C)n1nc2c(c1NC(=O)COc1ccc(Cl)cc1)CS(=O)(=O)C2,-46.5
20,CCCc1oc(C(=O)O)cc1CN.Cl,5.96
21,Cc1cccc(NC(=O)NCC2CC2)c1,4.74
22,CCCC(=O)Nc1c(-c2ccccc2)c(=O)c(C)nn1-c1ccccc1,10.3
23,CCOC(=O)c1ccc(S(=O)(=O)N2CCN(CC(O)COc3ccc(C#N)cc3)CC2)cc1.O=C(O)C(=O)O (centres unmarked),-63.2
24,COCCCn1c(N)c(C(=O)NCc2ccco2)c2nc3ccccc3nc21,4.53

row,SMILES,"hERG current change (%, negative = inhibition) at 10uM [%]"
1,COc1ccc(N2CCc3c(C)nc4c(OC)cc(OC)cc4c32)c(OC)c1,-75.3
2,O=C(CSc1ccccc1)Nc1cc(Cl)ccc1Oc1ccccc1,-9.05
3,CC(C)c1ccc(NC(=O)[C@H](NC(=O)[C@@H]2Cc3ccccc3CN2)c2ccccc2)cc1,-6.39
4,COCCN(C/C=C/c1ccccc1)C/C=C/c1ccccc1,-69.4
5,CC(=O)c1c(C)[nH]c(C(=O)NCCC2=CCCCC2)c1C,4.77
6,CCOC(=O)c1c(NC(=O)c2ccccc2C(=O)O)sc2c1CCC2,-1.15
7,COc1ccc2c(COC(=O)CNS(=O)(=O)c3ccc(C)c(C)c3)cc(=O)oc2c1,-57.7
8,COP(=O)(OC)C(NS(=O)(=O)c1ccccc1)C(Cl)(Cl)Cl (centres unmarked),23.8
9,Cc1ccccc1C(=O)N1CCC(C(=O)NC(C)c2ccc(-n3ccnc3)cc2)CC1 (centres unmarked),-23
10,N#Cc1ccc(C(=O)Nc2ccc([N+](=O)[O-])cc2)c(F)c1,4.42
11,COc1ccccc1/C=C1\SC(=S)N(CCC(=O)NCCCn2ccnc2)C1=O,-44.7
12,COc1ccc(-c2[nH]ncc2-c2nc(C)cs2)c(O)c1,13.5
13,N=c1c(S(=O)(=O)c2ccccc2)cc2c(=O)n3ccccc3nc2n1Cc1cccnc1,-59.2
14,CCOc1cc(N2CCOCC2)c(OCC)cc1NC(=O)CCS(=O)(=O)c1ccc(Cl)cc1,-35.5
15,CCc1cccc(NC(=O)CCS(=O)(=O)c2cc3c(cc2C)NC(=O)CO3)c1,-14.1
16,CCCCc1nc(Cl)c(C#N)c2c1CCCC2,-14.7
17,O=S(=O)(NCCN1CCCC1)c1ccc(Cl)cc1,10.3
18,Cc1ccc(C(=O)Nc2ccc(S(=O)(=O)N3CCOCC3)cc2)cc1Br,3.46
19,Cc1ccc(-n2cnc3c(sc4nccc(N(C)C)c43)c2=O)cc1,-16.4
20,Cc1ccc(C)c(C(C)NC(=O)c2ccncc2)c1 (centres unmarked),-7.4
21,Clc1cccc(OCCCN2CCCC2)c1Cl,-55.5
22,O=C(C1CCN(S(=O)(=O)c2ccccc2)CC1)N1CCN(Cc2ccc3c(c2)OCO3)CC1,-28.9
23,Cn1c(=O)c2c(nc(CN3CCC(C(N)=O)CC3)n2CCc2ccccc2)n(C)c1=O,4.44
24,CCN(CC)CCN(C(=O)c1ccc(Br)s1)c1nc2cc3c(cc2s1)OCO3.Cl,-12

row,SMILES,"hERG current change (%, negative = inhibition) at 10uM [%]"
1,O=C(NCC1CCCO1)C(=O)N/N=C/c1c(F)cccc1Cl (centres unmarked),8.04
2,COc1ccc(C2Nc3ccccc3C(=O)N2Cc2ccco2)cc1CN1C(=O)c2ccccc2C1=O (centres unmarked),-20.7
3,COc1ccc(NC2(c3ccccc3)OC(=O)c3ccccc32)cc1 (centres unmarked),1.2
4,O=C1CC(c2ccccc2)CC(O)=C1C=NC1CCCC1 (centres unmarked),-5.2
5,CCC(CO)NCC(O)COCc1ccc2c(c1)OCO2 (centres unmarked),10.1
6,Cc1noc(C)c1S(=O)(=O)N1CCC(C(=O)NC2CCN(Cc3ccccc3)CC2)CC1,-25
7,O=C(NC(=S)N1CCN(C/C=C/c2ccccc2)CC1)c1ccc(F)cc1,-43.7
8,COC(=O)Nc1ccc(S(=O)(=O)N(CCO)CC(F)(F)C(F)F)cc1,18.3
9,COc1cccc(N2CCN(C(=O)Nc3ccc4c(c3)NC(=O)CO4)CC2)c1,-75.8
10,CCc1ccc(CN2CCC(N3CCC(C(=O)N4CCCC4)CC3)CC2)o1,-70
11,O=c1c2c3c(sc2nc2n1CCCCC2)C(O)CCC3 (centres unmarked),3.27
12,C#CCOc1ccc(/C=C2/C(=O)ON=C2C)cc1Cl,10.9
13,CCCC1=Nc2cc(C(=O)NCCCN3CCOCC3)ccc2Sc2ccccc21,-9.32
14,CCN(CC)C(=O)c1cccc(C)c1,0.757
15,COc1ccc(NC(=O)C(=O)NCCN2CCN(C(=O)c3ccco3)CC2)cc1,-11.1
16,Cc1ccc(C)c(NC(=S)NNC(=O)c2csc3c2CCC(C)C3)c1 (centres unmarked),3.17
17,Cc1cccc(N2CCN(CC(=O)Nc3nccs3)CC2)c1C,-45.3
18,CCC(=O)OCc1c(C(F)(F)F)nn(C)c1Sc1ccc(F)cc1,-8.79
19,CC(C(=O)N1CCc2ccccc21)N(C)CC(=O)Nc1ccccc1Cl (centres unmarked),-29.2
20,CCOc1ccc(-n2c(SCC)nc3c(c2=O)SCC3)cc1,15
21,Cc1ccccc1-c1nc(CN2CCC(C(=O)NCc3cccnc3)CC2)c(C)o1,-32.8
22,CCC1CCC(N2CCN(c3ccccc3F)CC2)CC1 (centres unmarked),-22.2
23,CSc1ccc(CN2CCN(C(=O)COc3cccc(C)c3)CC2)cc1,-50.3
